Screening data from PubChem BioAssay.
Most compounds without a hit are left out; they make up all but 5.5% or so of the library.
CBFb RUNX1 block – blocks binding between human CBF-beta and RUNX1. AlphaScreen CBFb-His/RUNX1-biotin binding, biochemical. Potency, µM (series often up to 59.8 µM), hits mostly inhibitors. 230,000 tested, under 10 active
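AlphaScreen binding: CBFb-His and RUNX1-biotin (30 nM each) preincubated 20 min, compound added for 15 min, then nickel and streptavidin beads for 90 min, all at room temperature. Disruption of the interaction by any mechanism counts as activity.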
Six1-Eya2 inh – inhibitors of human Six1/Eya2 interaction. Q15475+O00167. AlphaScreen GST-Six1/His-Eya2 binding, biochemical; active compounds read low. activity change, % (test concentration not listed). 360,000 tested, 0.56% active; in the data active means activity change below about -65%; inconclusive means mostly about -30% to -63%
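Homogeneous AlphaScreen proximity assay pairing GST-Six1 with His-tagged Eya2 (added as 5X mix: 250 nM and 500 nM) in 50 mM Tris pH 8.0, 300 mM NaCl, 1 mM TCEP. Glutathione donor and nickel acceptor beads; 1 h, 37 °C, dark.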
MBNL1 CUG block – MBNL1-poly(CUG) RNA binding inhibition; Q9NR56; TR-FRET MBNL1-His/biotin-(CUG)12 binding, 665/545 ratio; Potency, µM (series often up to 57.5 µM), hits mostly inhibitors; 280,000 tested, 0.036% active; active means well fitted inhibition curve with a large enough effect in the signal ratio, with a control signal flat, not every such curve was filed as active; inconclusive means small, poorly fitted or top-dose-only effect, or effect the other way, or a change in a side signal; inactive means no such curve, though single readings can be large or run the other way; the % refers to the signal ratio
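TR-FRET readout: Ex 340 nm, 665/545 nm emission ratio, normalized to buffer-only (basal) and MBNL1-(CUG)12 controls. Complex of MBNL1-His with Biotin-(CUG)12, compounds 92 nM–58 uM, incubated 60 min at room temperature.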
CtBP-E1A inh – blocks the CtBP interaction with E1A. AlphaScreen GST-E1A/His-CtBP binding, 1536-well; active compounds read low. activity change, % (no concentration beside the values). 340,000 tested, 0.49% active; in the data active means activity change below about -65%; inconclusive means mostly about -30% to -63%
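Steps: dispense buffer (Tris pH 8.0, NaCl 300 mM, TCEP 1 mM, BSA, Tween 20); add 5X protein mix (GST-E1A, His-CtBP, 125 nM each); pin 23 nL compound; 2 h at 37 °C, dark; add 5X beads (50 ug/mL); 1 h; read.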
RORg inh – inhibitors of mouse ROR gamma transcriptional activity. Drosophila S2 Gal4-RORgamma UAS-luciferase reporter, 20 h. Potency, µM (top dose mostly 53.6 µM), usual class: inhibitors. P51450. 310,000 tested, 5.4% active; further: nearly all actives have a fitted effect of over 60% in size
Target sequence (P51450 whole entry, looked up, the tested form may be a part): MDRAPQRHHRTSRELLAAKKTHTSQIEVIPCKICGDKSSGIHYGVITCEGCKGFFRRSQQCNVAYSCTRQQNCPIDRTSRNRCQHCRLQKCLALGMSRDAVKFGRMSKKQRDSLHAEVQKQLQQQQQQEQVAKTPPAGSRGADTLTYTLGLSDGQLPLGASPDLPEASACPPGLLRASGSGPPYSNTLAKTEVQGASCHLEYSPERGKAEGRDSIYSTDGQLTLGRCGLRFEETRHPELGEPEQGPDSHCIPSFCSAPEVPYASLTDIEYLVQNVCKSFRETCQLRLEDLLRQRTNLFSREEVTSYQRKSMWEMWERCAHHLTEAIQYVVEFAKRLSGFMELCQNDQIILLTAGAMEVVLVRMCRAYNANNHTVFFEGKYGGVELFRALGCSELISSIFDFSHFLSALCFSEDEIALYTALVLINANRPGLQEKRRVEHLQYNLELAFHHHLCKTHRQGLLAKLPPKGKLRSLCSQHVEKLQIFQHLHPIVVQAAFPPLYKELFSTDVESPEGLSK
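Luciferase reporter read in Schneider cells carrying Gal4-RORγ (mouse) and UAS-Photinus luciferase; cells given compound 1 h before 700 uM copper sulfate induction, then incubated 20 h at ambient temperature.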
VP16 counter – inhibits Gal4-VP16 luciferase reporter, ROR gamma counter-screen. Potency, µM (top dose mostly 53.6 µM), hits mostly inhibitors. 310,000 tested, 3.5% active. Drosophila S2 Gal4-VP16 UAS-luciferase, luminescence, 20 h. AID 2546;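 further: Gal4-VP16 expression switched on by copper sulfate through the metallothionein promoter; nearly all actives have a fitted effect of over 50% in size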
MBNL1 TRFRET – MBNL1-poly(CUG) RNA binding inhibition confirmed; shares compounds with MBNL1 CUG block; TR-FRET MBNL1-His / biotin-(CUG)12 binding, 60 min; Potency, µM (series often up to 57.6 µM), most hits filed as inhibitors; 140 tested, 50% active; AID 493199
MBNL1 AlphaScrn – blocks MBNL1 binding to (CUG)12 RNA in AlphaScreen | shares compounds with MBNL1 CUG block | AlphaScreen MBNL1-His / biotin-(CUG)12 binding | Potency, µM (highest dose often 57.7 µM), actives largely listed as inhibitors | 140 tested, 30% active | AID 493205
Menin-MLL HTRF – hit in HTRF counterscreen for MBNL1-poly(CUG) binding inhibitors; Potency, µM (doses to about 57.6 µM), hits mostly inhibitors; 120 tested, 20% active; His-Menin/biotin-MLL peptide TR-FRET counterscreen; shares compounds with MBNL1 CUG block
Numbers stand for hits; 0 = inactive; ? = inconclusive; - = no result given; [ ] = another dose, or the depositor's remark. Unless noted, the call rests on the fitted dose curve; in most records, active means well fitted curve in the direction sought with a large enough effect; inconclusive means small, poorly fitted or top-dose-only effect, or another doubt; inactive means no such curve, though single readings can be large; an effect the other way counts as inactive or inconclusive.

SMILES	CBFb RUNX1 block	Six1-Eya2 inh	MBNL1 CUG block	CtBP-E1A inh	RORg inh	VP16 counter	MBNL1 TRFRET	MBNL1 AlphaScrn	Menin-MLL HTRF
CCC(Sc1nnc(-c2ccco2)n1C)C(=O)Nc1nnc(C)s1 (configuration not stated)	-	0	0	0	0	0	-	-	-
COC(=O)c1ccc(COc2ccc(/C=C(\C#N)c3nc4ccccc4[nH]3)cc2OC)o1	0	0	?	0	0	0	-	-	-
Cc1ccccc1N=Nc1ccc(N=Nc2c(O)ccc3ccccc23)c(C)c1	-	-	-	-	0[10 µM]	0	-	-	-
Cc1cc(NC(=O)/C=C/c2cccc(Cl)c2)n(-c2nc3ccccc3[nH]2)n1	0	0	0	0	?	?	-	-	-
O=C1NC(=O)C2C1C(c1ccccc1)N1C3C(=O)NC(=O)C3C(c3ccccc3)N21 (configuration not stated)	0	0	32µM	0	0	0	?	?	0
CCc1ccccc1Nc1ncnc2ccccc12	-	0	0	0	0	0	-	-	-
O=C(OC[C@H]1O[C@@H](OC(=O)c2cc(O)c(O)c(OC(=O)c3cc(O)c(O)c(O)c3)c2)[C@H](OC(=O)c2cc(O)c(O)c(OC(=O)c3cc(O)c(O)c(O)c3)c2)[C@@H](OC(=O)c2cc(O)c(O)c(OC(=O)c3cc(O)c(O)c(O)c3)c2)[C@@H]1OC(=O)c1cc(O)c(O)c(OC(=O)c2cc(O)c(O)c(O)c2)c1)c1cc(O)c(O)c(OC(=O)c2cc(O)c(O)c(O)c2)c1	-	-	-	-	-	-	-	-	36.6µM
CC1=CC(C)(C)NC(=S)N1CCO	-	0	-	0	-	-	-	-	-
CC(C)[C@H](NC(=O)[C@@H]1CSC2c3ccccc3C(=O)N21)C(=O)N1CCCCC1 (some centres not stated)	-	0	0	0	0	0	-	-	-
NCCCC(N)CC(=O)NCC1NC(=O)C(CO)NC(=O)C(N)CNC(=O)C(C2CCN=C(N)N2)NC(=O)/C(=C/NC(N)=O)NC1=O (configuration not stated)	-	-	-	-	0	0	0	0	-
O=C(Nc1ccc(Cl)c(Cl)c1)Nn1cnnc1	-	0	7.94µM	0	0	0	6.51µM	0	32.6µM
CCC(C)Nc1nc(-c2cccc(OC)c2O)nc2ccccc12 (configuration not stated)	?	0	0	0	0	0	-	-	-
Cc1cc(N)n(-c2ncnc3scc(-c4ccc(Cl)cc4)c23)n1	0	0	0	0	0	0	-	-	-
CCOC(=O)CCCCC(=O)c1[nH]c(=O)[nH]c1Cn1ccnc1	0	0	40µM	0	0	0	41µM	?	0
C/C(=N\NC(=O)C1CCCC1)c1ccc(Cl)c(Cl)c1	-	0	0	0	0	0	-	-	-
CCOC(=O)/C(=N\Nc1ccccc1Cl)N1CC(C)OC(C)C1 (configuration not stated)	0	0	0.025µM	0	0	0	0	0	0
COc1ccc(CCNC(=O)C2CC(=O)N(c3ccc(C)cc3)C2)cc1OC (configuration not stated)	-	0	0	0	0	0	?	0	0
COC(=O)NCc1cc2cc(Cl)ccc2[nH]1	0	0	40µM	0	?	?	0	0	0
O=c1[nH]c(Nc2ccc(F)cc2)cc2ccccc12	0	0	-	?	0	0	32.6µM	13µM	0
CC(Sc1ncc(C#N)c(N)n1)C(=O)Nc1ccccc1 (configuration not stated)	0	0	40µM	0	0	0	0	?	0
COc1ccc(N2C(=O)CC(Sc3nc4ccccc4s3)C2=O)cc1OC (configuration not stated)	0	0	0	-	6.3µM	5.6µM	-	-	-
CCOC(=O)C(=O)N(C)c1c(CC)nc2c(OCc3ccccc3)cccn12	-	0	-	0	-	-	-	-	-
O=C(Nc1ccc(Br)cc1)Nn1cnnc1	-	0	31.6µM	0	0	0	41.1µM	0	?
Cc1ccc(C(=O)NCCN2C3=NC[C@H](C(C)C)N3C[C@H]2Cc2ccc(O)cc2)cc1Br	0	0	40µM	0	0	0	41µM	?	0
O=C1C(C=Nc2ccc(F)cc2)=C(O)c2ccccc21	0	0	0	0	0	0	-	-	-
SMILES	CBFb RUNX1 block	Six1-Eya2 inh	MBNL1 CUG block	CtBP-E1A inh	RORg inh	VP16 counter	MBNL1 TRFRET	MBNL1 AlphaScrn	Menin-MLL HTRF
COc1ccc(C(=O)/C=C2/C(=O)Nc3ccccc32)cc1OC	-	0	0	-	?	?	-	-	-
COC(=O)Nc1csc2c1NC(=O)CCCC2	0	0	-	0	0	0	26µM	10µM	0
CCNC(=O)C1(C)CCN(Cc2cccc(C(F)(F)F)c2)C1 (configuration not stated)	-	0	-	0	-	-	-	-	-
CCOC(=O)CCCCC(=O)c1[nH]c(=O)[nH]c1CSc1nnc2c3ccccc3n(C(C)C)c2n1	0	0	28µM	0	0	0	?	3.7µM	0
Cc1cc2c(c(=O)n1CCN(C)C)C(c1ccccc1Br)C(C#N)=C(N)O2 (configuration not stated)	0	0	10µM	0	0	0	13µM	0	26µM
CC1=C(C(N)=O)C(c2cccnc2)n2nc(SCc3ccccc3Cl)nc2N1 (configuration not stated)	0	0	25µM	0	0	0	0	0	0
COc1ccc(-c2nc3ccncc3[nH]2)cc1OC	0	0	20µM	0	0	0	6.51µM	0	18.3µM
O=C1c2ccccc2C(=O)C12OC2c1cccc2ccccc12 (configuration not stated)	0	0	25.1µM	0	?	14.1µM	0	?	0
CCOc1ccc(S(=O)(=O)N(C)c2ccc(OCC(=O)Nc3nccs3)cc2)cc1	0	0	0	0	0	0	-	-	-
Cc1cc(Nc2ccccc2)nc(NCc2ccccc2)n1	0	0	39.8µM	0	2.82µM	11.2µM	?	3.66µM	0
NC[C@H](O)c1ccc(O)c(O)c1	?	?	-	0	0	0	6.5µM	?	?
CCn1c(/C=C/c2cc[n+](C)cc2)nc2ccccc21	-	0	?	0	0	0	-	-	-
CC(C)N1CCC2(CC1)C(C#N)=C(N)NC(S)=C2C#N	0	-	?	-	?	0	21µM	0	18µM
COc1cc2c(C#N)c(N3CCCCC3)nc(N)c2c(N)n1	0	0	0	0	0	0	0	0	0
O=C(NCCc1ccc(Cl)cc1)c1cc(S(=O)(=O)N2CCCC2)ccc1F	-	0	-	0	-	-	-	-	-
Cc1ccc(NC(=O)CCC(=O)N/N=C/c2ccc(O)cc2O)cc1	-	?	0	?	0	0	-	-	-
